From paper PMC11006913 come the findings set out here.

Positions count from the first letter of the chain named.

Common to all, as to test: PBM; 200 nM protein, PBS
Holding throughout (details): dsDNA, one strand shown

The target of test [1] is T1, SIX6 (Homo sapiens, UniProt O95475 114-200, L167I).
T1 sequence: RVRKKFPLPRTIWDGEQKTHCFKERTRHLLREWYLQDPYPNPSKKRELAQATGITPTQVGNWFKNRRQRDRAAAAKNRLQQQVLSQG

In test [2] the target is T2, SIX6 (Homo sapiens, UniProt O95475 114-200, L143V).
T2 sequence: T1 sequence with L30V, I54L

Test [3] concerns the target T3, SIX6 (Homo sapiens, UniProt O95475 114-200, H141N).
T3 sequence: T1 sequence with H28N, I54L

The target in test [4] is T4, SIX6 (Homo sapiens, UniProt O95475 114-200, T165P).
T4 sequence: T1 sequence with T52P, I54L

Test [5] deals with T5, SIX6 (Homo sapiens, UniProt O95475 114-200, L167M).
T5 sequence: T1 sequence with I54M

In test [6] the target is T6, SIX6 (Homo sapiens, UniProt O95475 114-200, L143M).
T6 sequence: T1 sequence with L30M, I54L

Test [7] deals with T7, SIX6 (Homo sapiens, UniProt O95475 114-200, L143I).
T7 sequence: T1 sequence with L30I, I54L

The target of test [8] is T8, SIX6 (Homo sapiens, UniProt O95475 114-200, T165G).
T8 sequence: T1 sequence with T52G, I54L

Test [9] has as its target T9, SIX6 (Homo sapiens, UniProt O95475 114-200, T139Q).
T9 sequence: T1 sequence with T26Q, I54L

In test [10] the target is T10, SIX6 (Homo sapiens, UniProt O95475 114-200, T165A).
T10 sequence: T1 sequence with T52A, I54L

Test [11] addresses T11, SIX6 (Homo sapiens, UniProt O95475 114-200, L167V).
T11 sequence: T1 sequence with I54V

Test [12] concerns the target T12, SIX6 (Homo sapiens, UniProt O95475 114-200).
T12 sequence: T1 sequence with I54L

In test [13] the target is T13, SIX6 (Homo sapiens, UniProt O95475 114-200, T165I).
T13 sequence: T1 sequence with T52I, I54L

In test [14] the target is HOXA2 (Homo sapiens, UniProt O43364 129-215, R185T).
Test [15] deals with HOXA2 (Homo sapiens, UniProt O43364 129-215, R185K).
In test [16] the target is HOXA2 (Homo sapiens, UniProt O43364 129-215, Y150S).
Test [17] addresses HOXA2 (Homo sapiens, UniProt O43364 129-215).

Sequence of HOXA2 (Homo sapiens, UniProt O43364 129-215, R185T) (O43364 129-215 R185T): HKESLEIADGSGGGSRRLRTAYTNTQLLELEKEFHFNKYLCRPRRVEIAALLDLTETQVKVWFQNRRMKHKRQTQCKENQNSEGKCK
Sequence of HOXA2 (Homo sapiens, UniProt O43364 129-215, Y150S) (O43364 129-215 Y150S): as the sequence (O43364 129-215 R185T) above, with Y22S, T57R counted along it
Sequence of HOXA2 (Homo sapiens, UniProt O43364 129-215, R185K) (O43364 129-215 R185K): as the sequence (O43364 129-215 R185T) above, with T57K counted along it
Sequence of HOXA2 (Homo sapiens, UniProt O43364 129-215) (O43364 129-215): as the sequence (O43364 129-215 R185T) above, with T57R counted along it

CCACCCGC: the binding signal with SIX6 [1] is 9.19 upbm affinity estimate (log intensity, higher = more binding, comparable within an allelic series); with SIX6 [2], 9.01 upbm affinity estimate (log intensity, higher = more binding, comparable within an allelic series); in the test with SIX6 [3] it was 9.2 upbm affinity estimate (log intensity, higher = more binding, comparable within an allelic series); with SIX6 [4], 9.04 upbm affinity estimate (log intensity, higher = more binding, comparable within an allelic series); in the test with SIX6 [5] it was 9.21 upbm affinity estimate (log intensity, higher = more binding, comparable within an allelic series); with SIX6 [6] it was 9.22 upbm affinity estimate (log intensity, higher = more binding, comparable within an allelic series). For the same sequence, the binding signal is 9.08 upbm affinity estimate (log intensity, higher = more binding, comparable within an allelic series) with SIX6 [7]; 9.26 upbm affinity estimate (log intensity, higher = more binding, comparable within an allelic series) with SIX6 [8]; 9.36 upbm affinity estimate (log intensity, higher = more binding, comparable within an allelic series) in the test with SIX6 [9]; 9.23 upbm affinity estimate (log intensity, higher = more binding, comparable within an allelic series) with SIX6 [10]; 9.16 upbm affinity estimate (log intensity, higher = more binding, comparable within an allelic series) with SIX6 [11]; 9.18 upbm affinity estimate (log intensity, higher = more binding, comparable within an allelic series) with SIX6 [12]. In addition, the binding signal with SIX6 [13] is 9.15 upbm affinity estimate (log intensity, higher = more binding, comparable within an allelic series).

As for CCGGGCGC, the binding signal in the test with SIX6 [1] was 8.78 upbm affinity estimate (log intensity, higher = more binding, comparable within an allelic series); with SIX6 [2], 8.67 upbm affinity estimate (log intensity, higher = more binding, comparable within an allelic series); with SIX6 [3], 8.71 upbm affinity estimate (log intensity, higher = more binding, comparable within an allelic series); in the test with SIX6 [4] it was 8.75 upbm affinity estimate (log intensity, higher = more binding, comparable within an allelic series); with SIX6 [5] it was 8.72 upbm affinity estimate (log intensity, higher = more binding, comparable within an allelic series); in the test with SIX6 [6], 8.66 upbm affinity estimate (log intensity, higher = more binding, comparable within an allelic series). Besides, the binding signal in the test with SIX6 [7] is 8.69 upbm affinity estimate (log intensity, higher = more binding, comparable within an allelic series); with SIX6 [8], 8.73 upbm affinity estimate (log intensity, higher = more binding, comparable within an allelic series); with SIX6 [9], 8.6 upbm affinity estimate (log intensity, higher = more binding, comparable within an allelic series); with SIX6 [10], 8.69 upbm affinity estimate (log intensity, higher = more binding, comparable within an allelic series); with SIX6 [11], 8.69 upbm affinity estimate (log intensity, higher = more binding, comparable within an allelic series); with SIX6 [12], 8.66 upbm affinity estimate (log intensity, higher = more binding, comparable within an allelic series). For the same sequence, in the test with SIX6 [13], the binding signal was 8.72 upbm affinity estimate (log intensity, higher = more binding, comparable within an allelic series).

CGCGTGGC: the binding signal was 9.04 upbm affinity estimate (log intensity, higher = more binding, comparable within an allelic series) with SIX6 [1]; 8.85 upbm affinity estimate (log intensity, higher = more binding, comparable within an allelic series) with SIX6 [2]; 9.07 upbm affinity estimate (log intensity, higher = more binding, comparable within an allelic series) with SIX6 [3]; 8.86 upbm affinity estimate (log intensity, higher = more binding, comparable within an allelic series) with SIX6 [4]; 8.92 upbm affinity estimate (log intensity, higher = more binding, comparable within an allelic series) with SIX6 [5]; 8.96 upbm affinity estimate (log intensity, higher = more binding, comparable within an allelic series) with SIX6 [6]. The binding signal with SIX6 [7] is 8.93 upbm affinity estimate (log intensity, higher = more binding, comparable within an allelic series); with SIX6 [8], 9 upbm affinity estimate (log intensity, higher = more binding, comparable within an allelic series); with HOXA2 [14] it was 7.16 upbm affinity estimate (log intensity, higher = more binding, comparable within an allelic series); with SIX6 [9] it was 9.1 upbm affinity estimate (log intensity, higher = more binding, comparable within an allelic series); with SIX6 [10], 8.98 upbm affinity estimate (log intensity, higher = more binding, comparable within an allelic series); with HOXA2 [15], 10.4 upbm affinity estimate (log intensity, higher = more binding, comparable within an allelic series). The binding signal was 8.96 upbm affinity estimate (log intensity, higher = more binding, comparable within an allelic series) with SIX6 [11]; 8.97 upbm affinity estimate (log intensity, higher = more binding, comparable within an allelic series) in the test with SIX6 [12]; 9.02 upbm affinity estimate (log intensity, higher = more binding, comparable within an allelic series) with SIX6 [13]; 10.3 upbm affinity estimate (log intensity, higher = more binding, comparable within an allelic series) with HOXA2 [16]; 7.31 upbm affinity estimate (log intensity, higher = more binding, comparable within an allelic series) with HOXA2 [17].

For CGGGAAGC, the binding signal was 9.04 upbm affinity estimate (log intensity, higher = more binding, comparable within an allelic series) in the test with SIX6 [1]; 8.99 upbm affinity estimate (log intensity, higher = more binding, comparable within an allelic series) with SIX6 [2]; 9 upbm affinity estimate (log intensity, higher = more binding, comparable within an allelic series) with SIX6 [3]; 9.05 upbm affinity estimate (log intensity, higher = more binding, comparable within an allelic series) with SIX6 [4]; 9.01 upbm affinity estimate (log intensity, higher = more binding, comparable within an allelic series) with SIX6 [5]; 8.96 upbm affinity estimate (log intensity, higher = more binding, comparable within an allelic series) with SIX6 [6]. Moreover, the binding signal in the test with SIX6 [7] was 9.03 upbm affinity estimate (log intensity, higher = more binding, comparable within an allelic series); with SIX6 [8] it was 9.03 upbm affinity estimate (log intensity, higher = more binding, comparable within an allelic series); in the test with SIX6 [9], 9.07 upbm affinity estimate (log intensity, higher = more binding, comparable within an allelic series); with SIX6 [10], 9.03 upbm affinity estimate (log intensity, higher = more binding, comparable within an allelic series); with SIX6 [11], 9.01 upbm affinity estimate (log intensity, higher = more binding, comparable within an allelic series); with SIX6 [12], 8.93 upbm affinity estimate (log intensity, higher = more binding, comparable within an allelic series). Besides, the binding signal with SIX6 [13] is 8.99 upbm affinity estimate (log intensity, higher = more binding, comparable within an allelic series).

CTCCGCCC: the binding signal with SIX6 [1] was 8.91 upbm affinity estimate (log intensity, higher = more binding, comparable within an allelic series); with SIX6 [2], 8.91 upbm affinity estimate (log intensity, higher = more binding, comparable within an allelic series); in the test with SIX6 [3], 8.92 upbm affinity estimate (log intensity, higher = more binding, comparable within an allelic series); in the test with SIX6 [4] it was 8.95 upbm affinity estimate (log intensity, higher = more binding, comparable within an allelic series); in the test with SIX6 [5], 8.94 upbm affinity estimate (log intensity, higher = more binding, comparable within an allelic series); with SIX6 [6], 8.89 upbm affinity estimate (log intensity, higher = more binding, comparable within an allelic series). Besides, the binding signal with SIX6 [7] is 8.86 upbm affinity estimate (log intensity, higher = more binding, comparable within an allelic series); with SIX6 [8] it was 8.87 upbm affinity estimate (log intensity, higher = more binding, comparable within an allelic series); with SIX6 [9] it was 8.89 upbm affinity estimate (log intensity, higher = more binding, comparable within an allelic series); with SIX6 [10] it was 8.96 upbm affinity estimate (log intensity, higher = more binding, comparable within an allelic series); with SIX6 [11] it was 8.86 upbm affinity estimate (log intensity, higher = more binding, comparable within an allelic series); with SIX6 [12], 8.89 upbm affinity estimate (log intensity, higher = more binding, comparable within an allelic series). Also, in the test with SIX6 [13], the binding signal was 8.95 upbm affinity estimate (log intensity, higher = more binding, comparable within an allelic series).
